Experimental findings from PubChem BioAssay AID1345085 (National Center for Advancing Translational Sciences (NCATS), 2018) are described below.

Results filed as inconclusive are left out. Where a call stands in place of a potency, no number is given. Unmarked numbers belong to inactive results. Activity calls are given as the source filed them. Calls follow the shape of the dose curve; as a rule, active = well fitted cell-killing curve with a large enough effect; inconclusive = small, poorly fitted or top-dose-only effect, or effect the other way; inactive = no such curve, though single readings can be large or run the other way.

The test has as its system CAOV3. Description: Confirmatory qHTS for gynecologic anti-cancer compounds from libraries of approved drugs and bioactive compounds. Also: nearly all actives have a fitted effect of over 55% in size. The following applies: gynecologic cancer cell panel viability, ATPlite luminescence, 48 h; series mostly up to 57.6 µM. A digest of the protocol:
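Cells (1,000/well) were plated, left 16 h at 37 C/5% CO2, then given compound at 11 concentrations (1:3) from 57.5 uM to 0.977 nM for 48 h. ATPlite luminescence after 15 min at room temperature gave IC50 values.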
On the technique in general: qHTS replaces the single test concentration by a dilution series.
Potency is read from the fitted curve at half-maximal effect.

`O=c1cc(CN2CCOCC2)occ1OCCCCCSc1ccnc2cc(C(F)(F)F)ccc12`: the Potency result was “inactive”.

`O=C(Nc1cccnc1)N1CCC(Cc2cccc(Oc3ccc(C(F)(F)F)cn3)c2)CC1`: the Potency result was “inactive”.

In the case of `NS(=O)(=O)OC[C@@H]1C[C@@H](n2ccc3c(N[C@H]4CCc5ccccc54)ncnc32)C[C@@H]1O`, the Potency is 3.06 µM (active).

On to `CN1C2CCC1CC(OC(=O)[C@H](CO)c1ccccc1)C2` (some centres undefined), for which the Potency result was “inactive”.

For the compound `CC[C@H](Nc1ncnc2nc[nH]c12)c1nc2cccc(F)c2c(=O)n1-c1ccccc1`, the activity change, negative = viability loss is -13.8% [at 10.7 µM].

Take `O=c1[nH]c(=O)n([C@H]2C[C@H](O)[C@@H](CO)O2)cc1Br`: the Potency result was “inactive”.

For `Nc1ncnc2c1ncn2[C@@H]1O[C@H](CO)C[C@H]1O`, the Potency result was “inactive”.

Regarding `CCS(=O)(=O)c1cccc(-c2cc(C(=O)NC3CCN(C)CC3)c(C)c3[nH]c4ncc(C)cc4c23)c1`, the Potency was 0.672 µM (active).

`Cc1cnc(Nc2cccc(CN3CCOCC3)c2)nc1Nc1cccc(S(=O)(=O)NC(C)(C)C)c1`: the Potency was 10.9 µM (active).

Regarding `Cc1ccc(C(N)=O)cc1Nc1nccc(-c2cn(C(C)C)c3cnccc23)n1`, the Potency is 17.2 µM (active).

`Cc1ccc(-n2[nH]c(C)c(N=Nc3cccc(-c4cccc(C(=O)O)c4)c3O)c2=O)cc1C`: the Potency is 27.3 µM (active).

For the compound `COc1cccc2c1C(=O)c1c(O)c3c(c(O)c1C2=O)C[C@@](O)(C(=O)CO)C[C@@H]3O[C@H]1C[C@H](N)[C@H](O)[C@H](C)O1`, the Potency is 2.43 µM (active).

As for `CN1C(=O)C(Cc2c[nH]c3ccccc23)NC1=S` (centres undefined), the Potency result is “inactive”.

Consider `CN(c1nccc(=O)[nH]1)C1CCN(c2nc3ccccc3n2Cc2ccc(F)cc2)CC1`, for which the Potency result was “inactive”.
